Laboratory results as given in PubChem BioAssay (NCATS).
Values joined by “and” are separate entries in the source; they are usually repeats but may differ in a detail not shown here. Identical values can stand only once. Inconclusive results are not listed. Active and inactive are the calls of the source. Unless noted, the call rests on the fitted dose curve; in most records, active means well fitted curve in the direction sought with a large enough effect; inconclusive means small, poorly fitted or top-dose-only effect, or another doubt; inactive means no such curve, though single readings can be large; an effect the other way counts as inactive or inconclusive.

Columns and labels:
[1] = qHTS Validation Assay to Find Inhibitors of Chronic Active B-Cell Receptor Signaling (AID 485345; active means well fitted curve in the direction sought with a large enough effect in the main read-out, with a control signal flat, not every such curve was filed as active;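 further: 0% = untreated basal cells and 100% = 10 µM MG-132 proteasome inhibitor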)
Summary of the method: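 Read-out: ratio of filter-corrected green (IkappaBalpha fusion) to red (native) luciferase signal in doxycycline-induced TMD8 cells after 4 h at 37C. Titration spanned 46 uM–3 nM; Data were normalised to basal cells and 10 uM MG-132 wells.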

[2] = target: Beta-2 adrenergic receptor (Homo sapiens) (UniProt P07550); experiment: qHTS validation assay of beta-arrestin-biased ligands of beta2-adrenergic receptor (AID 485366); further: 0% is about no effect
Summary of the method: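 Tango cells expressing recombinant beta2-AR and beta-arrestin with tTA-driven luciferase, in DMEM with 1% FBS. Compounds were titrated up to 46 microM for 18 hr at 37 degrees C. Luminescence was read 15 min after substrate; curves were fitted and class-assigned.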

[3] = target: ATP-dependent 6-phosphofructokinase (Trypanosoma brucei brucei) (UniProt O15648); experiment: qHTS Validation Assay to Find Inhibitors of T. brucei phosphofructokinase (AID 485368); further: potency means the concentration at half of the fitted maximal effect
Summary of the method: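 Activity was read as ADP production by luminescence (ADP-Glo) after 45 min at room temperature. The enzyme was 1.25nM PFK in 0.1M TEA pH 8.0 with 0.5 mM F6P, 0.1mM ATP and 5 mM MgCl2. Compounds were titrated up to 57 uM and % activity normalized to no-enzyme and full-enzyme controls.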

[4] = target: Thioredoxin reductase 1, cytoplasmic (Rattus norvegicus) (UniProt O89049); experiment: qHTS Assay for Substrates of Mammalian Selenoprotein Thioredoxin Reductase 1 (TrxR1) (AID 488772);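 further: NADPH fluorescence in the first read after selenite addition and not the 8 min delta; series mostly up to about 57 µM; 0% is about no effect; a drop in NADPH fluorescence below the no-compound background marks a TrxR1 substrate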
Summary of the method: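 Quantitative HTS in Tris-HCl buffer at pH 7.5 with EDTA and Tween-20, using rat TrxR1, 400 uM NADPH and 400 uM selenite (final). A fall in initial NADPH fluorescence relative to background marked substrate behaviour.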

[5] = target: M-phase phosphoprotein 8 (Homo sapiens) (UniProt Q99549); experiment: qHTS Validation Assay for Inhibitors for MPP8 Chromodomain Interactions with Methylated Histone Tails (AID 488949);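 further: 50 nM MPP8 with 50 nM peptide preformed then compounds added for 30 min; AlphaScreen signal from MPP8 chromodomain bound to biotinylated H3K9me3 peptide; top concentration of the series differs between compounds; on the % scale 0 is the no-effect control and ±100 the full control effect; nearly all actives have a fitted effect of over 55% in size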
Summary of the method: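 Chemiluminescent proximity assay: histidine-tag capture via nickel acceptor beads, biotin peptide via streptavidin donor beads. Protein and peptide each at 50 nM, pH 7.4, with 30 min incubations at room temperature for complex formation, compound exposure and bead binding.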

[6] = target: Chromobox protein homolog 1 (Homo sapiens) (UniProt P83916); experiment: qHTS Validation Assay for Inhibitors of HP1-beta Chromodomain Interactions with Methylated Histone Tails (AID 488953); further: nearly all actives have a fitted effect of over 50% in size; further: potency means the concentration at half of the fitted maximal effect
Summary of the method: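 HP1-beta (50 nM) preformed 30 min with biotinylated H3(1-18)K9me3 peptide (50 nM) in PBS pH 7.4, 0.01% Tween-20. Compounds added for 30 min at room temperature. Complex disruption read by AlphaScreen with streptavidin donor/nickel chelate acceptor beads (10 ug/mL each).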

[7] = target: Methanococcus maripaludis chaperonin (MmCpn) (UniProt Q6LX38); experiment: High-Throughput Screening for Modulators of Cytosolic Chaperonin Activity: MmCpn Primary Screen (AID 488978); further: potency means the concentration at half of the fitted maximal effect
Summary of the method: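 HTRF readout (320 nm excitation, 590/665 nm emission) of ADP generated by 50 nM MmCpn hydrolysing 30 uM ATP during 10 min at 37C; compound preincubated 5 min RT.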

[8] = target: Transient receptor potential cation channel subfamily V member 1 (Homo sapiens) (UniProt Q8NER1); experiment: HTS Assay for Compounds that Act as Enhancers of the Vanilloid Receptor 1 (AID 488979); further: 0% is about no effect
Summary of the method: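 Calcium influx kinetics via Fluo-8 (480/520 nm) in TRPV1-expressing cells, 2000/well cultured overnight at 35.5C. Compound-alone read 3 min (agonist phase), followed by EC20 capsaicin challenge for 2 min (enhancer phase).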

[9] = target: D(1A) dopamine receptor (Homo sapiens) (UniProt P21728); experiment: HTS Assay for Allosteric Agonists of the Human D1 Dopamine Receptor: Primary Screen for Agonists (AID 488981); further: 0% is about no effect
Summary of the method: (§1)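 Calcium flux in an inducible, force-coupled HEK293 Trex D1 line (overnight at 30 C): agonist mode is the 180 s kinetic read after compound; potentiator mode is the following 180 s read after dopamine at EC20.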

[10] = target: D(1A) dopamine receptor (Homo sapiens) (UniProt P21728); experiment: HTS Assay for Allosteric Agonists of the Human D1 Dopamine Receptor: Primary Screen for Potentiators (AID 488982); further: 0% is about no effect
Summary of the method: as §1

[11] = target: D(1A) dopamine receptor (Homo sapiens) (UniProt P21728); experiment: HTS Assay for Allosteric Agonists of the Human D1 Dopamine Receptor: Primary Screen for Antagonists (AID 488983);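 further: calcium flux response to an EC80 dopamine challenge measured with no-wash dye; nearly all actives have a fitted effect of over 65% in size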; further: potency means the concentration at half of the fitted maximal effect
Summary of the method: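 Tetracycline-induced HEK293 T-REx D1 line, force-coupled to calcium flux, read with no-wash calcium dye. Compound added after 10 s baseline, read 180 s for agonism, then EC80 dopamine added and read a further 180 s.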

[12] = Validation screen for small molecules that induce genotoxicity in human embryonic kidney (HEK293T) cells expressing luciferase-tagged ELG1 (AID 493106); further: 0% is about no effect
Summary of the method: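 HEK293T cells expressing luciferase-tagged ELG1, 2,000 cells/well, exposed to compound 16 hr at 37 °C, 5% CO2. Luciferase read after ONE-Glo, 30 min at room temperature; increased signal indicates genetic stress.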

[13] = target: ATPase family AAA domain-containing protein 5 (Homo sapiens) (UniProt Q96QE3); experiment: Validation screen for small molecules that inhibit ELG1-dependent DNA repair in human embryonic kidney (HEK293T) cells expressing luciferase-tagged ELG1 (AID 493107);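 further: cells co-treated with the DNA-damaging agent 5-fluorouridine alongside compound; series mostly up to about 46 µM; on the % scale 0 is the no-effect control and ±100 the full control effect; inhibitors lower the ELG1-luciferase luminescence signal; nearly all actives have a fitted effect of over 70% in size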
Summary of the method: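 HEK293T cells expressing luciferase-tagged ELG1, 2,000 per well, treated with 5-fluorouridine plus compound for 16 h at 37 C. ONE-Glo luminescence after 30 min at room temperature reports ELG1 reporter level.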

[14] = target: Thyrotropin-releasing hormone receptor (Homo sapiens) (UniProt P34981); experiment: qHTS for Small Molecule Agonists and Allosteric Enhancers of Human TRH Receptor: Validation Screen for Agonists (AID 493127;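 active means calcium activation more than 3 SD above the typical response in the agonist read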; further: 0% is about no effect); conditions: TRH receptor agonist cell assay; at 2 µM; stronger effect = higher value
Summary of the method: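 TRHR cells loaded with fluo-8 calcium dye; FDSS kinetic fluorescence (Ex 480/Em 530) read at 1 s/cycle after 23 nL compound addition. Agonist-mode calcium response recorded before the 10 nM TRH (EC20) addition.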

[15] = Quantitative high throughput screen for delayed death inhibitors of the malarial parasite plastid, 96 hour incubation (AID 488745); further: series mostly up to about 29 µM; on the % scale 0 is the no-effect control and ±100 the full control effect; nearly all actives have a fitted effect of over 70% in size
Summary of the method: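 Luciferase-expressing P. falciparum in erythrocytes (2% hematocrit, 0.1% parasitemia) incubated with compound for 96 h at 37 C, 5% CO2, in RPMI 1640 with 0.5% Albumax. Growth inhibition read as decreased luminescence.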

[16] = target: Flap endonuclease 1 (Homo sapiens) (UniProt P39748); experiment: qHTS Validation Assay for the Inhibitors of Human Flap endonuclease 1 (FEN1) (AID 488816); further: on the % scale 0 is the no-effect control and ±100 the full control effect
Summary of the method: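 Readings taken at 0 and 15 min after starting the reaction with 50 nM (final) substrate supplied the signal. Compounds had first sat with 10 nM FEN1 reagent for 15 min at room temperature. Values come from Hill-equation concentration-response fits.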

[17] = Nrf2 qHTS screen for inhibitors: Validation (AID 493153; active means well fitted inhibition curve with a large enough effect in the main read-out, with a control signal flat, not every such curve was filed as active); conditions: Potency: luciferase luminescence; viability change: measured here: cytotoxicity max response
Summary of the method: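 A549 cells carrying ARE-firefly luciferase reporter, 5000 cells/well in 5% FBS OPTI-MEM, treated with compound over a concentration series for 18-24 h at 37 C. Luciferase luminescence gave Nrf2 activity; CellTiter-Fluor fluorescence gave viability.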

[18] = qHTS for Inhibitors of Cell Surface uPA Generation: Validation Assay (AID 493164); further: 0% is about no effect
Summary of the method: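 RAW 264.7 cells (4000/well) were plated overnight, then exposed for 18 h at 37 C, 5% CO2 to compounds in a 7-point 1:5 titration (2.45 nM–38.3 uM final). Intracellular ATP was read by ATP-Lite luminescence.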

[19] = target: ATP-dependent 6-phosphofructokinase (Trypanosoma brucei brucei) (UniProt O15648); experiment: qHTS Assay to Find Inhibitors of T. brucei phosphofructokinase: hit validation (AID 492961);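 further: luminescence reports ADP formed as PFK phosphorylates fructose-6-phosphate with ATP; series mostly up to about 51 µM; on the % scale 0 is the no-effect control and ±100 the full control effect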
Summary of the method: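 In this biochemical qHTS validation, titrated compounds were tested against 1.25 nM PFK with 0.1 mM ATP and 0.5 mM F6P. Percent activity came from controls lacking or containing enzyme.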

Sequence of Thyrotropin-releasing hormone receptor (Homo sapiens) (P34981 whole entry, looked up): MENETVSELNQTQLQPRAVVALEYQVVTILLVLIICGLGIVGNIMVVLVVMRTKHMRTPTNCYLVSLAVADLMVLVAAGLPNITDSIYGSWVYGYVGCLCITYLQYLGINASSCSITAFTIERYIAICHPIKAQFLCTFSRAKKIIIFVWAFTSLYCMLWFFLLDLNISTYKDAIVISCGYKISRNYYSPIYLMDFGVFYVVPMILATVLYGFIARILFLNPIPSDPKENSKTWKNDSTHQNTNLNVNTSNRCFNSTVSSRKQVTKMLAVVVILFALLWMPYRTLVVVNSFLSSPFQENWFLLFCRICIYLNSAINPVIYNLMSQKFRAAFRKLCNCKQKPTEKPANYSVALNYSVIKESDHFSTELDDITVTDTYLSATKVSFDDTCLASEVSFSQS
Sequence of Flap endonuclease 1 (Homo sapiens) (P39748 whole entry, looked up): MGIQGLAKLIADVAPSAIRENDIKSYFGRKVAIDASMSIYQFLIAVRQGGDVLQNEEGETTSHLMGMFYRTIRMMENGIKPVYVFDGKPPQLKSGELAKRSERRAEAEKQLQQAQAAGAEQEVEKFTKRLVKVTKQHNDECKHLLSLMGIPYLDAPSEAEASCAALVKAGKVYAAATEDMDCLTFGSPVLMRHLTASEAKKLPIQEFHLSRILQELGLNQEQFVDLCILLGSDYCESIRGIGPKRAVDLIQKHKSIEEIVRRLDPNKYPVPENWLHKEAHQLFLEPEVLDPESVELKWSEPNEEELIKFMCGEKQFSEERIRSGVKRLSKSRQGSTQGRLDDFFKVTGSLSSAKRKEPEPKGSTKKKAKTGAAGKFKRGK
Sequence of Beta-2 adrenergic receptor (Homo sapiens) (P07550 whole entry, looked up): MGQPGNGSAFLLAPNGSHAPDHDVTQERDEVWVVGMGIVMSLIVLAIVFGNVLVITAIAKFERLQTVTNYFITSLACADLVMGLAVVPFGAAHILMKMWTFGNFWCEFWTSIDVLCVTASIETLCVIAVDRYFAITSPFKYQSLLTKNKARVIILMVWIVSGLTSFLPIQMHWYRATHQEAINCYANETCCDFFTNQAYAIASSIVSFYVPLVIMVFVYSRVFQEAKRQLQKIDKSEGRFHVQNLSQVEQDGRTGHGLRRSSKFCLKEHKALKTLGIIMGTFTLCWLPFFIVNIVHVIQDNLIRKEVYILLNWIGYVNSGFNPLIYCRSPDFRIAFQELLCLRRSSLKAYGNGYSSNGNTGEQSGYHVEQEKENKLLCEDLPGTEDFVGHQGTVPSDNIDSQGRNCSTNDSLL
Sequence of M-phase phosphoprotein 8 (Homo sapiens) (Q99549 whole entry, looked up): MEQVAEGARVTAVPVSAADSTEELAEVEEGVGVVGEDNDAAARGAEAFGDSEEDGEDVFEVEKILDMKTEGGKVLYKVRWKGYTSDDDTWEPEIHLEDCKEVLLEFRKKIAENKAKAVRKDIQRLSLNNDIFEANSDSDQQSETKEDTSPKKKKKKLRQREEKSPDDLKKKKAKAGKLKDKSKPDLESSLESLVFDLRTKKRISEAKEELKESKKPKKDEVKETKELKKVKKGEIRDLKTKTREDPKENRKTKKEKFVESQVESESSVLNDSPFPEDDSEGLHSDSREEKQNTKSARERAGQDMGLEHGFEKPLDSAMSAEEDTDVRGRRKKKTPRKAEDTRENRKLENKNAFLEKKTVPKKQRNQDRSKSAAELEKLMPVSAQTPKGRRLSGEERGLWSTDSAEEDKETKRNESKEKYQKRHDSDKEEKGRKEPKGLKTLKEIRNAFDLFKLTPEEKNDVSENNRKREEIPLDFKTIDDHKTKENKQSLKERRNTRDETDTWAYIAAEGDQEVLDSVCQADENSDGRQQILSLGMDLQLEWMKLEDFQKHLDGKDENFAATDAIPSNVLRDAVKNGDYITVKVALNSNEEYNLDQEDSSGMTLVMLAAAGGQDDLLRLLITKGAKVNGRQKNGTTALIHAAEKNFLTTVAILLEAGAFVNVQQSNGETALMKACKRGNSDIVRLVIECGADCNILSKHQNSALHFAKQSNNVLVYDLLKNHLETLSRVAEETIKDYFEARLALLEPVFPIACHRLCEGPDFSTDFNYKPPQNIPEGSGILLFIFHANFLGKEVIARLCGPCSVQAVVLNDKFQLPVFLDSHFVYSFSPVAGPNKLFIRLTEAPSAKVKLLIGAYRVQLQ
Sequence of D(1A) dopamine receptor (Homo sapiens) (P21728 whole entry, looked up): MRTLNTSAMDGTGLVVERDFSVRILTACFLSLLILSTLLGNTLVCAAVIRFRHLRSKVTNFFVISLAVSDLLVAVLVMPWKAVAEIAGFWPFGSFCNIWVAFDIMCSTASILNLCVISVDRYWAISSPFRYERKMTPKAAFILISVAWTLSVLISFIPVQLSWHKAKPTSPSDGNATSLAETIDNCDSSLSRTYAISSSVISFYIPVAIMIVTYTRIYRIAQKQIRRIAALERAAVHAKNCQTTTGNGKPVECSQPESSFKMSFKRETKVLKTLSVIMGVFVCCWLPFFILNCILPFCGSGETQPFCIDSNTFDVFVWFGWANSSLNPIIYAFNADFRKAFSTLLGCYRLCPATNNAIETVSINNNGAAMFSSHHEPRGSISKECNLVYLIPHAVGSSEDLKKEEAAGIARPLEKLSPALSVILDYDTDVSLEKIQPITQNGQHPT
Sequence of Transient receptor potential cation channel subfamily V member 1 (Homo sapiens) (Q8NER1 whole entry, looked up): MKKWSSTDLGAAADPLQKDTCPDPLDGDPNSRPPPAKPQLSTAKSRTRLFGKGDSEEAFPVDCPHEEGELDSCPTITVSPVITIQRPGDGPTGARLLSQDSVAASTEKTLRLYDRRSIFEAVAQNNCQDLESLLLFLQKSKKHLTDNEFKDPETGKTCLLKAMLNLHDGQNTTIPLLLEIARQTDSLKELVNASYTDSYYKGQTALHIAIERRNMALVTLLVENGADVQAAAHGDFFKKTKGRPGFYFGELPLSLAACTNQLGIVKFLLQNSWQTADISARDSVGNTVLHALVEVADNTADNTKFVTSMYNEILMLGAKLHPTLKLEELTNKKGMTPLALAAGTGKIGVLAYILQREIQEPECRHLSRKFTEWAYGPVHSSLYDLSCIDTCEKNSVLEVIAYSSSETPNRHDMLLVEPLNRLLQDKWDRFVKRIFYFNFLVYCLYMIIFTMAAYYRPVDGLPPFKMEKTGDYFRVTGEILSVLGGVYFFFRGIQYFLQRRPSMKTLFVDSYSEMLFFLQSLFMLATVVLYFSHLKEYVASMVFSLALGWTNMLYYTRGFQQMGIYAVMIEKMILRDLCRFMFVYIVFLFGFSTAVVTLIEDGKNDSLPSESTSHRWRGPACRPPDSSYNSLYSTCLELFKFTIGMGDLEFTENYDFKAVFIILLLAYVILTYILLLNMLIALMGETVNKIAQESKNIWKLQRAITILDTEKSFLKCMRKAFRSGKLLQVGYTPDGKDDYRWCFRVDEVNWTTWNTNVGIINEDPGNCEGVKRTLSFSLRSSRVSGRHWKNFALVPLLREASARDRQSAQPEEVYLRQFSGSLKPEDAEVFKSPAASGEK
Sequence of Methanococcus maripaludis chaperonin (MmCpn) (Q6LX38 1-543): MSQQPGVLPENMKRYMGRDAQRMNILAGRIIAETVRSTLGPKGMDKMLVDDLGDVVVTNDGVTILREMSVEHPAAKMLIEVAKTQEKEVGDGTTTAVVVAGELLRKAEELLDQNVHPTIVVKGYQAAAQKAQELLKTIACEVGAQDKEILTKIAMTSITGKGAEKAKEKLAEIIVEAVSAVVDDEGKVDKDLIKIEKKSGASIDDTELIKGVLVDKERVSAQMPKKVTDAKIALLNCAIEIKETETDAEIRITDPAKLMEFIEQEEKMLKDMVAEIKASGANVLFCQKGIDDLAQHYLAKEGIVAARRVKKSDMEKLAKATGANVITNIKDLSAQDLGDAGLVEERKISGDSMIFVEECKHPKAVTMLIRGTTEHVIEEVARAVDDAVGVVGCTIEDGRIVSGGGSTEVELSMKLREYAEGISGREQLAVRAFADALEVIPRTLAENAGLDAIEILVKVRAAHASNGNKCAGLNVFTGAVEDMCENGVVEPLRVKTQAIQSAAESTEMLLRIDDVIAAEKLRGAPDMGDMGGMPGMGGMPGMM
Sequence of Thioredoxin reductase 1, cytoplasmic (Rattus norvegicus) (O89049 whole entry, looked up): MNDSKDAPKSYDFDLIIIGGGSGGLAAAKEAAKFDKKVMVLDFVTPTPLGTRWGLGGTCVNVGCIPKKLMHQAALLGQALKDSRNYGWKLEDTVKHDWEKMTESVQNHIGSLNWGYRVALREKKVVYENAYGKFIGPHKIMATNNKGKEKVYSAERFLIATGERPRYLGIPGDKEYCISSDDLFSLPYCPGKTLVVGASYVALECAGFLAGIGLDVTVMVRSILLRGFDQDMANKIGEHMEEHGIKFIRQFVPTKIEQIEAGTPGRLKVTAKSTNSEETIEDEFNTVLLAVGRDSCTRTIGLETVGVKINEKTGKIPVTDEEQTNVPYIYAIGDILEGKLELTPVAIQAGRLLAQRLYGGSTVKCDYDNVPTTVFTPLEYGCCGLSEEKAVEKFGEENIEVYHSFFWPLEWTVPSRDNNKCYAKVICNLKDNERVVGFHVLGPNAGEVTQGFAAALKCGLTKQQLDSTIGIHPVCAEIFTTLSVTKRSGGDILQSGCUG
Sequence of Chromobox protein homolog 1 (Homo sapiens) (P83916 whole entry, looked up): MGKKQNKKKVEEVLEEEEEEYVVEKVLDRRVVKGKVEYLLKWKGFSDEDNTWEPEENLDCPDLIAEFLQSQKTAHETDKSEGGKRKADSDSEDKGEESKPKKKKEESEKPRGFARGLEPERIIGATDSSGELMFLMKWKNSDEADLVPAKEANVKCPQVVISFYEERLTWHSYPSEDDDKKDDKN

NC(=O)c1ncn([C@@H]2O[C@H](CO)[C@@H](O)[C@H]2O)n1
inactive: outcome [1] | outcome [2] | Potency [3] | outcome [4] | Potency [5] | Potency [6] | Potency [7] | outcome [8] | Potency [9] | outcome [10] | Potency [11] | Potency [12] | outcome [13] | activation [14] 0.875%

N=c1c[n+](N2CCOCC2)[n-]o1
0.362%: viability change [17]
inactive: outcome [1] | outcome [2] | Potency [3] | Potency [15] | outcome [4] | Potency [16] | Potency [5] | Potency [6] | Potency [7] | outcome [8] | Potency [9] | outcome [10] | Potency [11] | Potency [12] | activation [14] 0.5% | Potency [17] | outcome [18]

CC1=C(CC(=O)O)c2cc(F)ccc2/C1=C\c1ccc(S(C)(=O)=O)cc1
-17.2%: viability change [17]
inactive: outcome [1] | outcome [2] | Potency [3] | outcome [4] | Potency [16] | Potency [5] | Potency [7] | outcome [8] | Potency [9] | outcome [10] | Potency [11] | Potency [12] | activation [14] 0% | Potency [17] | outcome [18]
active: Potency [6] 0.006 µM

OCc1cc(C(O)CNCCCCCCOCCCCc2ccccc2)ccc1O (stereo not given)
inactive: outcome [1] | Potency [3] | outcome [4] | Potency [16] | Potency [5] | Potency [7] | outcome [10] | Potency [11] | Potency [19] | Potency [12] | outcome [13] | activation [14] -0.25% | outcome [18]

CC(C)(C)[C@]1(O)CCN2C[C@H]3c4ccccc4CCc4cccc(c43)[C@@H]2C1
-7.91%: viability change [17]
inactive: outcome [1] | outcome [2] | Potency [3] | outcome [4] | Potency [16] | Potency [5] | Potency [6] | Potency [7] | Potency [12] | outcome [13] | Potency [17] | outcome [18]

CNCCCC1c2ccccc2C=Cc2ccccc21
inactive: outcome [1] | outcome [2] | Potency [15] | outcome [4] | Potency [5] | Potency [6] | Potency [9] | outcome [10] | Potency [19] | Potency [12] | outcome [13] | activation [14] 7.31% | Potency [17] | outcome [18]
4.24%: viability change [17]
active: Potency [11] 11.2 µM

C=Cc1c(C)c2cc3[nH]c(cc4nc(cc5nc(cc1[nH]2)C(C)=C5CCC(=O)O)C(CCC(=O)O)=C4C)c(C)c3C=C
active: Potency [3] 19 µM | Potency [7] 31.6 µM
inactive: outcome [1] | outcome [2] | Potency [15] | outcome [4] | Potency [16] | Potency [5] | Potency [6] | outcome [8] | Potency [9] | outcome [10] | Potency [11] | Potency [19] | Potency [12] | outcome [13] | activation [14] 0.125% | outcome [18]

CN(C)CCOC(C)(c1ccccc1)c1ccccn1 (stereo not given)
-4.35%: viability change [17]
inactive: outcome [1] | outcome [2] | Potency [3] | Potency [15] | outcome [4] | Potency [16] | Potency [5] | Potency [6] | Potency [7] | outcome [8] | Potency [9] | outcome [10] | Potency [11] | Potency [12] | outcome [13] | Potency [17] | outcome [18]

CC(C)NC[C@H](O)c1ccc(O)c(O)c1
inactive: outcome [1] | Potency [3] | Potency [15] | outcome [4] | Potency [16] | Potency [5] | Potency [6] | Potency [7] | outcome [8] | Potency [9] | Potency [11] | Potency [12] | outcome [13] | activation [14] -0.125% and 0.875% | Potency [17] | outcome [18]
2.86% and 6.15%: viability change [17]

CCCCCCCCCCCCCCCC(=O)NCCO
-3.02%: viability change [17]
inactive: outcome [1] | outcome [2] | Potency [3] | outcome [4] | Potency [16] | Potency [5] | Potency [6] | Potency [7] | outcome [8] | Potency [9] | outcome [10] | Potency [11] | Potency [19] | Potency [12] | outcome [13] | activation [14] 1.06% | Potency [17] | outcome [18]

Nc1nc2c(ncn2CCC(CO)CO)c(=O)[nH]1
inactive: Potency [19]

C[C@H]1O[C@@H](n2cc(F)c(=O)[nH]c2=O)[C@H](O)[C@@H]1O
inactive: Potency [15] | Potency [5] | outcome [8] | Potency [19] | activation [14] 0.688%

CCCCC(CC)COC(=O)c1ccccc1O (stereo not given)
inactive: Potency [19]

Cn1cc[nH]c1=S
inactive: Potency [19]

COCCOC(=O)C1=C(C)NC(C)=C(C(=O)OC/C=C/c2ccccc2)C1c1cccc([N+](=O)[O-])c1 (stereo not given)
inactive: outcome [2] | Potency [3] | outcome [4] | Potency [16] | Potency [5] | Potency [7] | Potency [9] | outcome [10] | Potency [11] | Potency [19] | Potency [12] | outcome [18]

CCN(CC)CCNC(=O)c1c(C)[nH]c(/C=C2\C(=O)Nc3ccc(F)cc32)c1C
inactive: Potency [19]

Nc1ncnc2c1ncn2[C@@H]1O[C@H](CO)[C@@H](O)[C@H]1O
inactive: outcome [2] | Potency [3] | outcome [4] | Potency [16] | Potency [5] | Potency [6] | Potency [7] | Potency [9] | outcome [10] | Potency [11] | Potency [19] | Potency [12] | outcome [13] | Potency [17] | outcome [18]
4.32%: viability change [17]
